Screens as filed in PubChem BioAssay.
A selection: hits, their analogues and other compounds. The true share with any hit is near 4.8%.
15-hLO inh: 15-hLO (ALOX15) enzyme inhibition; P16050; purified 15hLO-1, xylenol orange hydroperoxide absorbance; Potency, µM (titrated, usually from 57.1 µM), without a hit: at the highest dose activity change, negative = inhibition, actives largely listed as inhibitors; 74,000 compounds, 1.4% hits; further: potency means the concentration at half of the fitted maximal effect; on the % scale 0 is the no-effect control and ±100 the full control effect; nearly all actives have a fitted effect of over 55% in size
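Quantitative HTS in 25 mM Hepes pH 7.5 containing 0.01% Triton X-100: human 15hLO-1 at 40 nM, arachidonic acid at 50 uM, 6 min turnover. Product quantified via ferrous oxidation/xylenol orange, 573:405 nm absorbance ratio.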
Casp7 inh: caspase-7 (human) inhibition, allosteric or competitive | 75,000 compounds, 0.02% hits | AID 889 | Potency, µM (series often up to 57.5 µM), without a hit: at the highest dose activity change, negative = inhibition, hits mostly inhibitors | recombinant caspase-7, Ac-DEVD-AFC fluorescence rate | P55210; active means well fitted inhibition curve with a large enough effect in the main read-out, with a control signal flat, not every such curve was filed as active; inconclusive means small, poorly fitted or top-dose-only effect, or a change in a side signal; further: potency means the concentration at half of the fitted maximal effect; % of control where 0% means no effect
TSHR agonist: TSH receptor (human) agonism. 73,000 compounds, 0.48% hits. Potency, µM (top dose mostly 57.1 µM), inactives show top-dose activation, most hits filed as activators. P16473. AID 926. HEK293-CNG-TSHR cells (CNG channel as cAMP sensor), membrane potential dye, cAMP; active means well fitted activation curve with a large enough effect in the main read-out, with a control signal flat, not every such curve was filed as active; inconclusive means small, poorly fitted or top-dose-only effect, or a change in a side signal; inactive means no such curve, though single readings can be large or run the other way; % of control where 0% means no effect;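 further: the control signal comes from parental cells without the receptor; potency means the concentration at half of the fitted maximal effect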
Target sequence (P16473 whole entry, looked up): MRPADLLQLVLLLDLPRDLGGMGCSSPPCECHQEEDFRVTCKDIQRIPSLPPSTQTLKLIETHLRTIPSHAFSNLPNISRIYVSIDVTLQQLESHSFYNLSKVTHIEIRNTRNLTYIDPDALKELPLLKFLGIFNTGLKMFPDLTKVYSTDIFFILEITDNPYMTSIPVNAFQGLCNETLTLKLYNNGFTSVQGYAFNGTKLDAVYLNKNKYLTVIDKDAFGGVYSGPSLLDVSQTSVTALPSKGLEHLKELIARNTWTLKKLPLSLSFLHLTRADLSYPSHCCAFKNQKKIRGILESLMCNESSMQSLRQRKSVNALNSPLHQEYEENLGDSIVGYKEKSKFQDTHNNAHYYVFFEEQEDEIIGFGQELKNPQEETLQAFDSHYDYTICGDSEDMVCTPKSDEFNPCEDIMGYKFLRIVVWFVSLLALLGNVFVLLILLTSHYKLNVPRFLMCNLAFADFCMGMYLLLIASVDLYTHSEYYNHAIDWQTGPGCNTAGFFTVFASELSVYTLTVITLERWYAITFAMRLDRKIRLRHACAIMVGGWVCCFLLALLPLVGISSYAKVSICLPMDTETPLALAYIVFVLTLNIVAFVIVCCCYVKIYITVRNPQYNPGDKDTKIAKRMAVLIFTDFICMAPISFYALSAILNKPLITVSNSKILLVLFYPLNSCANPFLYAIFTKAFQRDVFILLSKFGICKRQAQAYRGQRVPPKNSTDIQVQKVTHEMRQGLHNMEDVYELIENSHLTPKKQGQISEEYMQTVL
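cAMP rise detected as CNG-channel membrane depolarization by fluorescent dye (emission 590 nm), 30 min after compound, following 60 min dye loading containing 100 uM RO 20-1724 at room temperature. Cells: TSHR/CNG HEK 293, with parental CNG HEK 293 as control.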
ERK AVP block: blocks ERK signaling stimulated by vasopressin; HEK293-V1b, vasopressin-stimulated pERK AlphaScreen; Potency, µM (series often up to 57.5 µM), without a hit: at the highest dose activity, negative = inhibition, usual class: inhibitors; 72,000 compounds, 0.99% hits; further: potency means the concentration at half of the fitted maximal effect; on the % scale 0 is the no-effect control and ±100 the full control effect; nearly all actives have a fitted effect of over 55% in size
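HEK293 cells stably expressing V1b receptor, preincubated 30 min at 37 °C with compound, then stimulated 5 min with 25 nM vasopressin. Phospho-ERK by AlphaScreen SureFire after 5 h RT; normalized to DMSO and vasopressin; AC50 by Hill fit.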
HEK293 cAMP ctrl: counter-screen for TSHR agonists: cAMP increase in parental HEK293 | parental HEK293 CNG cAMP sensor, membrane potential fluorescence | Potency, µM (doses to about 57.1 µM), inactives show top-dose activation, usual class: activators | 73,000 compounds, 2.5% hits | AID 938; further: potency means the concentration at half of the fitted maximal effect; % of control where 0% means no effect; nearly all actives have a fitted effect of over 55% in size
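Parental HEK 293 cells stably expressing a modified CNG channel (no TSHR) report cAMP rise as membrane depolarization. Membrane potential dye with 100 uM RO 20-1724 was loaded for 60 min at room temperature, then compound added for 30 min; fluorescence read at 590 nm.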
Casp1 inh: caspase-1 (human) inhibition, allosteric or competitive; P29466; Caspase-1 enzyme, Ac-WEHD-AFC fluorogenic rate; Potency, µM (titrated, usually from 57.5 µM), inactives show top-dose activity change, negative = inhibition, usual class: inhibitors; 75,000 compounds, 0.03% hits; AID 900;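 further: potency means the concentration at half of the fitted maximal effect; plate controls were vehicle for no effect and no substrate for full effect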
HEK293 cAMP cnt: counter-screen for TSH receptor agonists: cAMP in parental HEK293 cells; parental HEK293 CNG biosensor, cAMP membrane potential fluorescence; 150 tested, under 10 active; shares compounds with TSHR agonist; activity change, negative = inhibition, % at 32.9 µM; AID 953
An asterisk follows results filed as active; ? = inconclusive; · = no result given; [ ] = dose if it differs, or a comment. Unless noted, the call rests on the fitted dose curve; in most records, active means well fitted curve in the direction sought with a large enough effect; inconclusive means small, poorly fitted or top-dose-only effect, or another doubt; inactive means no such curve, though single readings can be large; an effect the other way counts as inactive or inconclusive.

SMILES	15-hLO inh	Casp7 inh	TSHR agonist	ERK AVP block	HEK293 cAMP ctrl	Casp1 inh	HEK293 cAMP cnt
O=C(O)c1ccc(C(=O)Nc2cccc3ccccc23)c(C(=O)O)c1	3%[11.4 µM]	2%[11.5 µM]	-4%[11.4 µM]	-8%[11.5 µM]	-6%[11.4 µM]	-2%[11.5 µM]	·
CCOC(N)=O	?	0%	·	-2%	·	1%	·
O=C(c1cc2c(s1)-c1ccccc1OC2)N1CCN(c2ccccn2)CC1	-5%	-15%	?	25µM*	?	-11%	·
CC1(C)CC2CC(C)(CN2S(=O)(=O)c2ccc(N)cc2)C1 (stereo not given)	0%	2%	25µM*	20%	7%	1%	-5
CCNc1oc(COc2cccc(C)c2)nc1C#N	-4%	3%	?	-8%	?	0%	·
O=C(CN(Cc1ccccc1Cl)C(=O)Cn1nnc(-c2cccs2)n1)NCC1CCCO1 (stereo not given)	12%	-1%	6.3µM*	10%	12%	-1%	9
O=C(N/N=C1/C[C@@H](O)[C@@H](O)[C@@H]2[C@H]3C(=O)N(c4ccc(F)cc4F)C(=O)[C@@H]3CC[C@@H]12)OCc1ccccc1	4%[11.4 µM]	-1%[11.5 µM]	0%[11.4 µM]	4%[11.5 µM]	0%[11.4 µM]	-13%[11.5 µM]	·
CCS(=O)(=O)N1CCN(c2cccc(C)c2C)CC1	4%[11.4 µM]	0%	·	?	27%[11.4 µM]	-1%	·
COc1cccc(C2CC(c3ccccc3OC)n3nc(N)nc3N2)c1 (stereo not given)	17%	-1%	5%	-12%	8%	0%	6[25.6 µM]
COc1ccc(C(c2nnnn2C2CCCC2)N2CCC(C)CC2)c(OC)c1 (stereo not given)	6%	1%	?	9%	16µM*	0%	·
Cc1ccc2nc(SCC(=O)O)nc(C)c2c1	6%	2%	-7%	17%	6%	0%	13[25.6 µM]
COCCNc1nc(-c2ccccc2CN(C)C)nc2ccccc12	3%	2%	?	-10%	?	-1%	·
C=CCN1CCc2c(cc(O)c(O)c2Br)[C@H](c2ccccc2)C1	?	1%	?	-3%	?	-1%	·
CCc1c(O)c2c(c(O)c1C(C)=O)C(=O)c1c(cc(O)c(C(=O)O)c1C(=O)O)C2=O	-1%[11.4 µM]	-6%[11.5 µM]	-4%[11.4 µM]	-4%[11.5 µM]	1%[11.4 µM]	-1%[11.5 µM]	·
O=C(c1csnn1)N1CCC2(CCCN(c3cccc(-c4ccccc4)c3)C2)CC1	-3%	-4%	?	-19%	?	-5%	·
Cc1occc1-c1nnc(SCC(=O)NCc2ccc3c(c2)OCO3)n1CC(C)C	3%	1%	16µM*	-6%	29%	-1%	10
CCn1c(C(=O)N2CCC(C(=O)NCc3cccs3)CC2)cc2sccc21	-2%	-2%	?	-10%	?	-1%	·
C[C@H](N)C(=O)OC(C)(C)Cc1ccc(Cl)cc1	7%	0%	-5%	11%	-3%	2%	·
COCCN(CCOC)S(=O)(=O)c1ccc(C(=O)Nc2nc(-c3ccncc3)cs2)cc1	2%	-1%	·	25µM*	4%	2%	·
O=C1CC(c2ccco2)CC2=C1C(c1ccccc1)n1nc(C(F)(F)F)nc1N2 (stereo not given)	-27%	-18%	0.63µM*	7%	10%	-7%	-7
Cc1cc(-c2ccc(N=Nc3cc(S(=O)(=O)O)c4ccccc4c3N)c(C)c2)ccc1N=Nc1cc(S(=O)(=O)O)c2ccccc2c1N	0.4µM*	0%	?	?	-37%	-6%	·
Cc1ccc(-c2nnn(CC(=O)N3CCN(c4nc5ccccc5s4)CC3)n2)cc1	-20%	0%[0.00368 µM]	0%	22%	15%	-1%	·
COc1cc(/C=N/n2c(SC)nnc(C(C)(C)C)c2=O)ccc1O	-10%	-7%	0%	-30%	-5%	-5%	-8[25.6 µM]
O=C1C2C3CCCC3=C3CCCC3C2C(=O)N1c1ccc(Cl)cc1 (stereo not given)	?	-21%	3.2µM*	-28%	4%	?	-9
CN(C)c1ccc(-c2cc(-n3ccnc3)ncn2)cc1	?	?	0%	3%	-15%	?	·
SMILES	15-hLO inh	Casp7 inh	TSHR agonist	ERK AVP block	HEK293 cAMP ctrl	Casp1 inh	HEK293 cAMP cnt
CC1(C)CC2C1CC[C@]1(C)CCC3C(C(=O)O)CC(=O)O[C@]32C1 (stereo not given in full)	-28%	-2%	·	-23%	·	0%	·
Cc1cc(SCNC(=O)c2ccccc2)ncn1	?	-2%	4%	27%	17%	-2%	-3[25.6 µM]
Cc1occc1-c1nnc(SCC(=O)Nc2ccccc2)n1C(C)c1ccccc1 (stereo not given)	-12%	-2%	7.9µM*	?	31%	-1%	-10
CCOc1cc(C)nc(NCCc2ccc(OC)c(OC)c2)n1	3%	2%	6%	-8%	10%	2%	·
COc1ccc(-c2nc3cnc(N4CCOCC4)nc3n(C3CC3)c2=O)cc1	-1%	?	?	-12%	?	·	·
CS(=O)(=O)N1CCN(C(=O)c2cc(-c3cccs3)nc3ccccc23)CC1	-9%	-2%	20µM*	-14%	-4%	0%	-5
CCOC(=O)CCc1c(C)nc2c(c(C)nn2C(C)(C)C)c1C	4%	-1%	25µM*	15%	21%	-3%	13
Cc1ncsc1C(=O)NCc1ccc(N2CCCC2=O)cc1	9%	-8%	4%	-9%	13%	-1%	·
Cc1cc(NC(=O)CSc2nc(C3CCCCC3)nc3ccccc23)no1	-9%	-4%	-8%	-30%	19%	-6%	·
COc1ccc(CNc2ccnc(-c3cccc(C#N)c3)n2)c(OC)c1	-4%	-6%	?	-20%	?	-9%	·
Cc1oc2c(CN3CCOCC3)c(O)ccc2c(=O)c1-c1ccccc1	5%	-3%	11%	4%	10%	0%	-37[25.6 µM]
CCSCCOC(=O)C1=C(C)N(C)C(=O)NC1c1cc(OC)ccc1OC (stereo not given)	-9%	-5%	25µM*	?	13%	2%	8
COc1cc(OC)cc(-c2nnc(SCC(=O)N(C(C)C)C(C)C)o2)c1	-2%	1%	25µM*	0%	24%	-2%	17
Cc1ccc(C(C)C)c(OCC(=O)Nc2ccc(N3CCN(S(C)(=O)=O)CC3)cc2)c1	-4%	-1%	-38%	-18%	5%	-2%	-30[25.6 µM]
c1coc(CNc2ncnc3sc4c(c23)CCCCC4)c1	-4%	2%[0.00368 µM]	?	-14%	25µM*	-3%	·
Cn1cccc1Cc1nnc(SCC(N)=O)n1CCc1ccccc1	-5%	0%	4%	-28%	3%	-1%	3[25.6 µM]
